Composite z-score and z-score data for 5 molecules are collected here from PubChem BioAssay.

The test system of test [1] is Wnt5a (protein binding on small-molecule microarray). Kind of test: small molecules binding Wnt5a protein – biophysical, small-molecule microarray, 635/667 nm fluorescence, primary screen (AID 1142).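 Also: fluorescence read at 667 nm with signal to noise per printed feature.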 The note with it: 635 nm fluorescence, higher = more signal.
Test [2] in a line: ATP-based viability of Huh7 replicon cells – cell-based, CellTiter-Glo luminescence, basal, 48 h, cytotoxicity control for HCV replication inhibitor project, primary screen (AID 1143).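 Also: Huh7 hepatoma cells carrying a hepatitis C replication reporter with no stimulus; test concentration not given here.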 The note with it: higher = more signal, called active from +8 up or from −8 down. (In general: In antiviral work, replicon cells carry a viral genome segment that copies itself.)
Test [3] in a line: Pseudomonas biofilm growth suppression – PAO1 strain, BacTiter-Glo luminescence, LB-PBS, primary screen (AID 1144). The note with it: P. aeruginosa PAO1 biofilm, 12 h, higher = more signal.
Test [4] can be described thus: basal CRE-LacZ reporter activity in PC12 – cell-based, unstimulated, primary screen (AID 1145). Particulars: no forskolin, luminescence, 4.5 h, higher = more signal, called active from +8 up or from −8 down.
Test [5] is described as follows: forskolin-driven CRE-LacZ activity in PC12 – cell-based, CRE-LacZ reporter, forskolin-stimulated, primary screen (AID 1146).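 Also: PC12 cells with 6xCRE LacZ reporter stimulated by forskolin 10 µM; beta-galactosidase reporter signal reflecting CREB driven transcription.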 The note with it: luminescence, 4.5 h, higher = more signal, called active from +8 up or from −8 down.
The target in test [6] is Streptavidin (Streptomyces avidinii) (UniProt P22629). Kind of test: compounds binding control protein streptavidin – biophysical, small-molecule microarray, 635/667 nm fluorescence, artefact control for SMM compound annotation, primary screen (AID 1147).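 Also: signal reflects streptavidin binding to arrayed compounds as a control protein.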 Particulars: higher = more signal.
Test [7] in a line: probe aInhba binding on compound microarray – biochemical, small-molecule microarray, 635/667 nm fluorescence, primary screen (AID 1148).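 Also: score merges 667nm spot fluorescence with signal-to-noise for antibody binding to printed compounds.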 The note with it: higher = more signal.
Test [8] deals with Torsin-1A (Homo sapiens) (UniProt O14656). Kind of test: TOR1A wild-type binding on microarray – cell lysate, small-molecule microarray, lysate, 635/667 nm, primary screen (AID 1149). Particulars: COS7 hTOR1A-WT lysate, 635 nm fluorescence, higher = more signal.
The target is the same in test [9]. Kind of test: torsin A mutant lysate binding on microarrays – cell lysate, small-molecule microarray, COS7 lysate, 635/667 nm fluorescence, primary screen (AID 1150).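 Also: score pools 667 nm emission and signal to noise measuring lysate protein binding.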 Particulars: COS7 hTOR1A mutant lysate, 635 nm fluorescence, higher = more signal.
Test [10] relates to Sonic hedgehog protein (Shh). As to the kind of experiment: Sonic hedgehog microarray binding compounds – biochemical, small-molecule microarray, 635/667 nm fluorescence, primary screen (AID 1151).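 Also: Shh protein binding to compounds spotted on small-molecule microarray slides; score combines spot fluorescence intensity with signal-to-noise across triplicate slides.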 The note with it: 635 nm fluorescence, higher = more signal.
Test [11] can be described thus: optical density shifts of acrAB sulA E. coli – strain DRC41, OD650, 48 h, E. coli filamentation inducer project, primary screen (AID 1152).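 Also: E. coli MC1000 strain DRC41 lacking acrAB efflux pump and sulA.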 Particulars: higher = more signal, called active from +8 up or from −8 down.
A short description of test [12]: probe aLefty1 binding on compound microarray – biochemical, small-molecule microarray, 635/667 nm fluorescence, primary screen (AID 1153).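 Also: score merges spot fluorescence with signal-to-noise ratio from the scanned slide images.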 Particulars: higher = more signal.
Test [13] is described as follows: plasmodial surface anion channel blockers, osmotic lysis – cell-based, P. falciparum Indochina, OD700, 1 h, primary screen (AID 1154). Particulars: P. falciparum Indochina infected RBC osmotic lysis, higher = more signal, called active from +8 up or from −8 down.
Test [14] is described as follows: plasmodial surface anion channel blockers, osmotic lysis – cell-based, P. falciparum Indochina, OD700, 2 h, primary screen (AID 1155).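 Also: lysis reports solute entry through the parasite surface anion channel PSAC.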 Particulars: P. falciparum Indochina infected erythrocytes, higher = more signal, called active from +8 up or from −8 down.
Test [15] is described as follows: changes in parasitized red cell lysis, either direction – P. falciparum Indochina, OD700, 3 h, PSAC antagonist project, primary screen (AID 1156). Particulars: P. falciparum-infected erythrocytes, osmotic lysis, higher = more signal, called active from +8 up or from −8 down.
Test [16] is described as follows: plasmodial surface anion channel blockers, osmotic lysis – cell-based, P. falciparum Indochina, OD700, 18 h, primary screen (AID 1157). Particulars: P. falciparum Indochina infected erythrocytes, osmotic lysis OD700, 18 h; higher = more signal, called active from +8 up or from −8 down.
A short description of test [17]: S6 kinase pathway phospho-S6 level changes – cell-based, A549, cytoblot, luminescence, serum-stimulated, primary screen (AID 1158).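 Also: serum-stimulated A549 lung adenocarcinoma cells; signal is phosphorylated S6 detected by cytoblot immunostaining with HRP secondary.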 The note with it: 5 h, higher = more signal.
Test [18] has as its target NADPH oxidase 2 (Homo sapiens) (UniProt P04839). Kind of test: compounds shifting NOX2 Amplex Red fluorescence – cell-based, HEK293-NOX2, PMA-stimulated, NOX inhibitor project, primary screen (AID 1159). Also: test concentration not given here. The note with it: 45 min, higher = more signal, called active from +8 up or from −8 down.
In test [19] the target is NADPH oxidase 4 (Homo sapiens) (UniProt Q9NPH5). As to the kind of experiment: compounds shifting NOX4 Amplex Red fluorescence – cell-based, HEK293-NOX4, tetracycline-induced, NOX inhibitor project, primary screen (AID 1160). The note with it: HEK293-NOX4, Amplex Red H2O2 fluorescence, 45 min; higher = more signal, called active from +8 up or from −8 down.
Test [20] concerns the target NADPH oxidase 5 (Homo sapiens) (UniProt Q96PH1). As to the kind of experiment: compounds shifting NOX5 Amplex Red fluorescence – cell-based, HEK293-NOX5, NOX inhibitor project, primary screen (AID 1161). Particulars: HEK293-NOX5, ionomycin, 45 min, higher = more signal.

The source made the active and inactive calls. Unless noted, no rule for the calls is given here.

Chain of Streptavidin (Streptomyces avidinii) (P22629 whole entry, looked up): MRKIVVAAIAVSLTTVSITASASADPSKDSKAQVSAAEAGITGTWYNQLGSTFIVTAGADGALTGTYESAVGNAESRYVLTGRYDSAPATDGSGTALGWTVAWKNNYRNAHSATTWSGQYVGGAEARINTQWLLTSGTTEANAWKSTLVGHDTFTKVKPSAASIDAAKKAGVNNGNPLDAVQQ
Chain of NADPH oxidase 5 (Homo sapiens) (Q96PH1 whole entry, looked up): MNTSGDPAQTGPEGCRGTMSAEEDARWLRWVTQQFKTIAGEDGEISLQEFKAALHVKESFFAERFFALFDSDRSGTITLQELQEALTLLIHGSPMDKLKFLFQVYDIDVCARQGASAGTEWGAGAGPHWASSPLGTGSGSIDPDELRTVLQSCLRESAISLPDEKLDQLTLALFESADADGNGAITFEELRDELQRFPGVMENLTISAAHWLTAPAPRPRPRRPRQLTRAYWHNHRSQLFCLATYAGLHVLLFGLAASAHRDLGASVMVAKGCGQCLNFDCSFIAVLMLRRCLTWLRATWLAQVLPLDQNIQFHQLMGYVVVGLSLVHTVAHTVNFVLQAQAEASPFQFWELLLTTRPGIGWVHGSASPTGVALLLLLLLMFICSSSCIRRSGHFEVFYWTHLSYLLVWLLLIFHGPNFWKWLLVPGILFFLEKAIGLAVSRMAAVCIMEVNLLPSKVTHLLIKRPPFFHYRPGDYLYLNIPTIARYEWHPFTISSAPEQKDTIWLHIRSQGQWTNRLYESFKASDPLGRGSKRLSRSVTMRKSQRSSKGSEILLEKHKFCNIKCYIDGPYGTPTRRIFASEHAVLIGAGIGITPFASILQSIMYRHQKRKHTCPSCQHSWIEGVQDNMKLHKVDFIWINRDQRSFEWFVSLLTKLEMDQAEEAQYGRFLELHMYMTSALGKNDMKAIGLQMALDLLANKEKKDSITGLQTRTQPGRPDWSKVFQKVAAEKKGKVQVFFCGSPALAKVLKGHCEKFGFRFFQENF
Chain of Torsin-1A (Homo sapiens) (O14656 whole entry, looked up): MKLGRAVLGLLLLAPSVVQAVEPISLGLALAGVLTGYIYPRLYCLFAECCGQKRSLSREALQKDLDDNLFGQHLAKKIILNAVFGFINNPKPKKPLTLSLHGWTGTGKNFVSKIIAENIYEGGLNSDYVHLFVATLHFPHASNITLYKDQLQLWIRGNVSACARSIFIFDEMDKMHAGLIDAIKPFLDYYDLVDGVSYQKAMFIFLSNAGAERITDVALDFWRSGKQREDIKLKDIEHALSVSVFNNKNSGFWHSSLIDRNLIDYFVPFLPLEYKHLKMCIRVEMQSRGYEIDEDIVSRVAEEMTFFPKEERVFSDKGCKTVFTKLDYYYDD
Chain of NADPH oxidase 2 (Homo sapiens) (P04839 whole entry, looked up): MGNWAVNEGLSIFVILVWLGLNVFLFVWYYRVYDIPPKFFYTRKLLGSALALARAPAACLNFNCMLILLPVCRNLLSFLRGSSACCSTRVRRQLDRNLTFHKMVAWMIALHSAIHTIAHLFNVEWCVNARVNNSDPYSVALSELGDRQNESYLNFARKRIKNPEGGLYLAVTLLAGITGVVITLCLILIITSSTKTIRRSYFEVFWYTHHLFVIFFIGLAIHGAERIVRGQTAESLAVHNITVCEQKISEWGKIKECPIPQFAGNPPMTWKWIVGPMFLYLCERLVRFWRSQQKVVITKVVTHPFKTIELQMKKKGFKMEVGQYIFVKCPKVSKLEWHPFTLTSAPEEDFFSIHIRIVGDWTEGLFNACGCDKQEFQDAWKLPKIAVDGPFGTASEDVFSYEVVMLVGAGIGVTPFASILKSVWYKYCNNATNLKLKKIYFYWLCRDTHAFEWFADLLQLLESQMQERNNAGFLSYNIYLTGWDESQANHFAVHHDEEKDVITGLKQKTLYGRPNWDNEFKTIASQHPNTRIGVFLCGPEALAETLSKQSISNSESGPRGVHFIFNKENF
Chain of NADPH oxidase 4 (Homo sapiens) (Q9NPH5 whole entry, looked up): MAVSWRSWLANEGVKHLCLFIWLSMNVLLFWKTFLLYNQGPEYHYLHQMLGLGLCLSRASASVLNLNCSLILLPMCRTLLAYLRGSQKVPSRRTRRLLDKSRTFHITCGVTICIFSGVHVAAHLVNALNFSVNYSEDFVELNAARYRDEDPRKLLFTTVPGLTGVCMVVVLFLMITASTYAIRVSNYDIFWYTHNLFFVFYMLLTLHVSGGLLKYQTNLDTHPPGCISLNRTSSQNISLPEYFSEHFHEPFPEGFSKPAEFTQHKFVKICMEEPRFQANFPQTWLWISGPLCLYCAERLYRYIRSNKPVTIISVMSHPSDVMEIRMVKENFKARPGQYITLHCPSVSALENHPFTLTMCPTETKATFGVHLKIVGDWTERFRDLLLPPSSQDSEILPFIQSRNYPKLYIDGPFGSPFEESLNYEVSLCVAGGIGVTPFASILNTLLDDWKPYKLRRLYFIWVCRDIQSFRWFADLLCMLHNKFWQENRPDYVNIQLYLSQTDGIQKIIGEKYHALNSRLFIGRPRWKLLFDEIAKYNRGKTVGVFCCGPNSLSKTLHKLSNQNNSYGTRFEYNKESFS

In the case of `CC(C)=CCCC(C)=CCON=C1[C@H]2CCn3c(=O)n(Cc4cc5c(cc4Cl)OCO5)c(=O)n3[C@H]2[C@H](O)[C@@H]2O[C@H]12`, the composite z-score in test [1] is 0.0888; in test [6], 0.813; in test [7] it was -0.128; in the test with Torsin-1A (Homo sapiens) [8], 1.62; with Torsin-1A (Homo sapiens) [9], 0.718; in test [10], 0.563. In test [12], this molecule showed a composite z-score of -0.0559. Also, the z-score in test [2] was 0.148 (inactive); in test [3] it was 0.138 (inactive); in [4], 0.336 (inactive); in test [5], 0.392 (inactive); in test [11] it was -0.939 (inactive); in test [13], 1.34 (inactive). Also, the z-score in test [14] was 0.722 (inactive); in [15] it was 0.555 (inactive); in test [16], 0.38 (inactive); in [17], 0.181; in test [18] it was 0.594 (inactive); in [19], -1.12 (inactive). The z-score in test [20] was -0.711.
For the molecule `CO[C@@H]1COC(=O)CCC[C@@H](C)[C@H](OC)COC(=O)[C@H](Cc2ccccc2)NC(=O)CC=C[C@H]1C`, the composite z-score is -0.706 in [1]; -0.431 in test [6]; -0.159 in [7]; 1.34 with Torsin-1A (Homo sapiens) [8]; -0.0271 with Torsin-1A (Homo sapiens) [9]; 1.99 in [10]. Also, the composite z-score in [12] was -0.235. Further, the z-score in [2] is -1.08 (inactive); in test [3], -0.894 (inactive); in test [4], 0.0897 (inactive); in test [5], 1.18 (inactive); in [11], 0.585 (inactive); in [13], 1.99 (inactive). The z-score in test [14] is 1.07 (inactive); in [15], 1.21 (inactive); in test [16], 0.368 (inactive); in test [17] it was 1.02; in test [18] it was 0.0908 (inactive); in test [19], -0.255 (inactive). The z-score in test [20] was -0.444.
With `COCCOC(=O)N1C(=O)[C@@]2(c3cc(C#CC4(O)CCCCCC4)ccc31)[C@H](C(=O)N1CCN(c3ncccn3)CC1)[C@H]1C(=O)O[C@H](c3ccccc3)[C@H](c3ccccc3)N1[C@@H]2c1ccc(OCCO)cc1`, the composite z-score in [1] is 0.495; in test [6], 0.436; in [7], 0.303; with Torsin-1A (Homo sapiens) [8], 0.227; in the test with Torsin-1A (Homo sapiens) [9], 0.425; in [10], 1.17. For the same molecule, the composite z-score in test [12] was 0.485. In addition, the z-score in test [2] is -3.05 (inactive); in [3] it was 0.905 (inactive); in test [4], -0.878 (inactive); in test [5], -0.249 (inactive); in [11] it was 1.74 (inactive); in test [13], 11.7 (active). Moreover, the z-score in test [14] was 2.25 (inactive); in [15], 1.35 (inactive); in test [16] it was 1.19 (inactive); in test [17], 0.372; in [18], 1.69 (inactive); in [19], -0.754 (inactive). Besides, in [20], the z-score amounted to 1.24.
On to `COCCCNC(=O)[C@@]1(CCS(=O)(=O)c2ccccc2)N=C(c2ccc(OCCCO)cc2)O[C@H]1c1ccccc1`, for which the composite z-score in [1] was 0.68; in test [6], 0.188; in [7], 0.38; with Torsin-1A (Homo sapiens) [8], 1.45; in the test with Torsin-1A (Homo sapiens) [9], 2.73; in test [10] it was -0.766. This molecule had a composite z-score in test [12] of 0.812. In addition, the z-score in [2] is -1.7 (inactive); in [3], -0.701 (inactive); in [4] it was 0.951 (inactive); in [5], 0.353 (inactive); in test [11], 2.46 (inactive); in test [13], 28.5 (active). Further, the z-score in [14] is 21 (active); in test [15], 1.08 (inactive); in test [16], 1.55 (inactive); in test [17], 0.326; in test [18] it was 3.58 (inactive); in test [19], 1.71 (inactive). The z-score in test [20] was -0.339.
With `CCOC(=O)CCN1C(=O)[C@H]2[C@H]3[C@H](O)[C@H](O)CC(=O)[C@H]3CC[C@H]2C1=O`, the composite z-score was 0.0032 in test [1]; 0.275 in [6]; -0.183 in test [7]; 0.269 with Torsin-1A (Homo sapiens) [8]; 0.326 in the test with Torsin-1A (Homo sapiens) [9]; 0.693 in test [10]. For the same molecule, the composite z-score in test [12] was -0.0984. Further, the z-score is -3.04 (inactive) in test [2]; -0.829 (inactive) in test [3]; 0.429 (inactive) in test [4]; -0.236 (inactive) in test [5]; -1.98 (inactive) in test [11]; -0.062 (inactive) in test [13]. In addition, the z-score in [14] is -0.426 (inactive); in test [15], -0.451 (inactive); in [16], -1.42 (inactive); in test [17], 1.11; in [18], -0.513 (inactive); in test [19] it was 0.947 (inactive). In addition, the z-score in [20] was -0.00675.
